From PubChem BioAssay
ROC1-CUL1 inh: inhibitors of human ROC1-CUL1 ubiquitin ligase activity. in vitro K48 di-Ub FRET, acceptor:donor ratio, 45 min. AID 1347404, 2020. inhibition, % at 10 µM. 140,000 compounds, 0.6% hits; in the data active = inhibition above about 25%
* = called active by the depositor. Many of the other results were omitted from the sample, so hits are more common in it than they were.

SMILES	ROC1-CUL1 inh
O=c1[nH]cccc1-c1ccc[nH]c1=O	5.2
COc1cc(NS(=O)(=O)c2ccc(NC(=O)Nc3cccc(Cl)c3)cc2)nc(OC)n1	-5.4
O=C(O)COc1ccc(Br)cc1/C=C1\SC(=O)N(c2cccc(Cl)c2)C1=O	50.9*
CCOc1cc(/C=C2\C(=O)NN(c3ccccc3)C2=O)ccc1OCc1ccccc1C	10.4
CCc1cccc2c(/C=C3\C(=O)NC(=S)N(Cc4ccco4)C3=O)cn(CC(N)=O)c12	73.8*
COc1cccc(C(=O)Nc2nc(-c3ccc(S(=O)(=O)N4CCCC4)cc3)cs2)c1	1.6
Cc1[nH]n(-c2ccccc2)c(=O)c1C(c1ccco1)c1c(C)[nH]n(-c2ccccc2)c1=O	4.9
CCOc1ccccc1N1C(=O)c2ccc(C(=O)Nc3ccc(Br)cc3C(=O)O)cc2C1=O	-3.4
CCN1/C(=C\C=C/C2C=Cc3ccccc3N2CC)C=Cc2ccccc21 (stereo unspecified)	57.0*
COc1ccccc1C(=O)n1nc(-c2ccc(Cl)cc2)nc1SC	3.0
CSc1cccc(CN2CCC(N3CCCC(C(=O)NC4CC4)C3)CC2)c1 (stereo unspecified)	-3.9
COc1ccccc1NC(=O)C1C(C)=Nc2nc(SCc3ccccc3Cl)nn2C1c1ccncc1 (stereo unspecified)	-4.0
O=C1/C(=C\c2ccoc2)N2CCC1CC2	-4.3
COc1ccc(CNCC2CCNCC2)cc1	3.7
CCCCOC(=O)c1ccc(Nc2cc(C)nc3ccc(OC)cc23)cc1	4.1
O=C1NN(c2ccccc2)C(=O)/C1=C/c1ccc2c(c1)OCO2	6.7
CC(=O)Nc1ccc(-n2cccc2)cc1	-3.2
C/C(=N/NC(=O)c1c[nH]c2ccccc12)c1cccc(NC(=O)C2CC2)c1	8.1
Fc1nc(N2CCOCC2)c2c(c1Cl)Oc1ccccc1O2	-4.1
Nc1nc(N)c2c(F)c(N)ccc2n1	65.3*
COc1c(I)cc(I)cc1/C=C1/C(=O)NN(c2ccc(Br)cc2)C1=O	44.1*
Cc1cc(C(=O)C2C(=O)C(=O)N(CCCN(C)C)C2c2ccncc2)ccc1OC(C)C (stereo unspecified)	-2.1
CC(C)c1nccn1Cc1cc(C(=O)N2CCN(Cc3cccs3)CC2)n[nH]1	-1.1
COC(=O)c1c(C)sc(-c2c(-c3ccc4c(c3)OCCO4)[nH]c3[nH]c(=O)[nH]c(=O)c23)c1O	7.8
O=C1N=c2ccccc2=C1c1sc(Nc2ccc(O)cc2)nc1O	31.6*
SMILES	ROC1-CUL1 inh
COc1ccccc1NC(=O)COc1cccc2ccccc12	-0.4
Cc1c(C(=O)O)cccc1-c1ccc(CC2=NC(=O)N(c3cccc(Cl)c3)C2=O)o1	-3.2
Cc1ccc(NC(=O)/C=C/c2ccc(Cl)cc2)c(Br)c1	-8.3
O=c1[nH]c(-c2cccnc2)nc2scc(-c3ccccc3)c12	0.7
COc1cc(Cl)cc(/C=C2/C(=O)NN(c3ccc(F)c(Cl)c3)C2=O)c1O	94.1*
CC(C)NC(=O)C1CCCN(C2CCN(C3Cc4ccccc4C3)CC2)C1 (stereo unspecified)	-2.4
COc1ccc(CCNC(=O)COc2ccc(S(=O)(=O)NCc3ccccc3)cc2)cc1OC	-6.1
Cc1ccc(COc2ccc(/C=C3\SC(=O)N(Cc4ccc(F)cc4)C3=O)cc2)cc1	1.5
Cc1sc(NC(=O)/C=C/c2ccco2)c(C(N)=O)c1C	5.9
CC1N(C)c2cccc3cccc(c23)N1C	-21.9
Cc1cccc(NC(=O)CN2C(=O)S/C(=C/c3ccc(-c4cc(C(=O)O)ccc4Cl)o3)C2=O)c1	21.4
O=S(=O)(NC1CCCCCC1)c1ccc(F)cc1	-8.9
COc1ccc(C=C2C(=O)c3ccccc3C2=O)cc1O	-2.0
Cc1nc(C)c(C(=O)N2CCC(C(Cc3ccc(F)cc3F)N(C)C(=O)c3cccnc3)CC2)s1 (stereo unspecified)	7.3
CN1CCC2=NC(=S)C(C#N)=C(c3ccc(F)cc3)C2C1 (stereo unspecified)	97.2*
CC(=O)Oc1c(Br)cc2oc(=O)sc2c1Br	33.7*
Cc1cccc(/C=C2/SC(=O)N(Cc3ccccc3C#N)C2=O)n1	-0.6
CC(=O)c1sc(N2C(=O)C(=O)C(C(=O)c3cc4ccccc4o3)C2c2ccc(F)cc2)nc1C (stereo unspecified)	-0.7
COc1ccc(C2(C(=O)Nc3ccc(C(=O)Nc4cc(C)ccc4OC)cc3)CCOCC2)cc1	9.3
COc1cccc(CNc2ccc(N3CCOCC3)cc2)c1	7.3
CCCN1C(=O)c2ccc(C(=O)Nc3ccc(Br)cc3C(=O)O)cc2C1=O	9.3
Cc1ccccc1NC(=O)CN1C(=O)S/C(=C\c2ccc(-c3cc(C(=O)O)ccc3C)o2)C1=O	-1.0
